Data published in article PMC10668032, “Altered binding affinity of SIX1-Q177R correlates with enhanced WNT5A and WNT pathway effector expression in Wilms tumor”.
The full ranking holds about 33,000 sequences; the median of “e-score” is about -0.053, and the highest 2% start at about 0.38. The full list was thinned out, with the highest values kept by preference.

biological target: T1, SIX1 homeodomain (reference allele) (human, UniProt Q15475 108-198); test: universal protein binding microarray; Universal all-10-mer PBM (8x60K, AMADID 030236), 300 nM GST-tagged protein, Alexa Fluor 488 anti-GST; buffer, salt, pH and temperature not stated (as in Berger); high values mean tight binding; conditions: protein: ivt; tags: N-terminal GST; dsDNA, one strand shown
T1 sequence: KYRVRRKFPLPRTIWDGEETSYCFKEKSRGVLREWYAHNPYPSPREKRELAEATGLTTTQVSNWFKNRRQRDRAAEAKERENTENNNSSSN
Outline: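 Homeodomains carrying a GST tag were produced by in vitro transcription/translation, then quantified by anti-GST western blot against a recombinant GST standard curve. Duplicate applications at 300 nM final concentration were made to universal 'all 10-mer' protein binding microarrays in 8×60K format. The Universal PBM Analysis Suite was used to express binding as 8-mer E-scores.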

Row | Sequence | binding signal [E-score]
1 | ACGATATC | 0.454 ± 0.0379
2 | CAGATAGG | 0.245 ± 0.0333
3 | AACTGATA | 0.409 ± 0.0324
4 | CATGATAC | 0.4813 ± 0.00335
5 | ATAGTATC | 0.426 ± 0.0263
6 | AGGCGGAT | 0.346 ± 0.0312
7 | AACGGATC | 0.376 ± 0.0111
8 | CTCGATCC | 0.325 ± 0.0557
9 | CGTATACC | 0.367 ± 0.014
10 | AGGATCTC | 0.292 ± 0.0258
11 | GGGATCAA | 0.386 ± 0.0187
12 | GGTGTTTA | 0.203 ± 0.0284
13 | GATCACTA | 0.371 ± 0.0113
14 | CGGATAAG | 0.187 ± 0.0213
15 | AGTGATCC | 0.4519 ± 0.00218
16 | GACACGGA | 0.196 ± 0.00735
17 | CAACTATC | 0.168 ± 0.0786
18 | ACTTGTAT | 0.246 ± 0.0178
19 | AGAAGTAT | 0.297 ± 0.117
20 | ATCCAACA | 0.293 ± 0.0336
21 | CGACTATC | 0.246 ± 0.0396
22 | AAGGTGTC | 0.373 ± 0.0231
23 | GTATCGAA | 0.43 ± 0.00911
24 | GAGGTGTA | 0.233 ± 0.0426
25 | TCACACCA | 0.195 ± 0.0562

Row | Sequence | binding signal [E-score]
26 | CCCGGATC | 0.45 ± 0.0283
27 | GGATAGAC | 0.151 ± 0.00296
28 | ACCATGAT | 0.269 ± 0.0126
29 | CTAATCTC | 0.175 ± 0.0194
30 | AAGACACC | 0.347 ± 0.0269
31 | CGAGGGGA | 0.164 ± 0.0583
32 | CATATCCA | 0.348 ± 0.0227
33 | GTCAGATA | 0.273 ± 0.0192
34 | CTTACACC | 0.203 ± 0.0268
35 | AATACCAA | 0.278 ± 0.0235
36 | ATACGATG | 0.277 ± 0.0162
37 | CATATTAC | 0.219 ± 0.0138
38 | ATGGTATA | 0.336 ± 0.0339
39 | AACCTATA | 0.205 ± 0.0654
40 | GAGGATAC | 0.403 ± 0.0104
41 | GGATAACC | 0.297 ± 0.00525
42 | CGATAGCA | 0.206 ± 0.0373
43 | ATATCGTC | 0.382 ± 0.0428
44 | ATCAGTCA | 0.2227 ± 0.00177
45 | AGGGGATC | 0.426 ± 0.0173
46 | GAGTATAC | 0.262 ± 0.0252
47 | TACTATCA | 0.325 ± 0.0557
48 | CTCCAGGA | 0.161 ± 0.0145
49 | CATATGGG | 0.179 ± 0.0474
50 | AGTATTAG | 0.301 ± 0.0212

Row | Sequence | binding signal [E-score]
51 | CTACGATC | 0.233 ± 0.0113
52 | CTATATAG | 0.182 ± 0.0165
53 | ATCACCCA | 0.308 ± 0.00677
54 | ATCCGTAG | 0.225 ± 0.00492
55 | ACCCATAT | 0.3794 ± 0.00238
56 | ATCGGTTC | 0.248 ± 0.0232
57 | ACGATCGG | 0.169 ± 0.0263
58 | AGATACAC | 0.3801 ± 0.00099
59 | GCATATCA | 0.449 ± 0.0321
60 | ATACGACG | 0.191 ± 0.00652
61 | CTATGATA | 0.394 ± 0.0185
62 | ATGGTGTA | 0.305 ± 0.00747
63 | GACACCGA | 0.383 ± 0.0167
64 | GACTGATA | 0.4 ± 0.0302
65 | AATGGGAT | 0.213 ± 0.0227
66 | ACTATCAG | 0.217 ± 0.0215
67 | TCACATGA | 0.166 ± 0.0132
68 | GATAACCA | 0.213 ± 0.00941
69 | TCGGATCA | 0.4385 ± 0.00286
70 | GGCAGATA | 0.216 ± 0.0469
71 | CGTATAAC | 0.204 ± 0.0505
72 | ACCGATCA | 0.2912 ± 0.000771
73 | ATCACGCC | 0.26 ± 0.00476
74 | CCCGACAC | 0.19 ± 0.0993
75 | ACACCAAA | 0.263 ± 0.0137

Row | Sequence | binding signal [E-score]
76 | ATACCGAT | 0.3532 ± 0.00127
77 | CTGATCTC | 0.312 ± 0.016
78 | GTAATCTA | 0.15 ± 0.0468
79 | ATTGATAG | 0.288 ± 0.0226
80 | AATATCAG | 0.225 ± 0.129
81 | ATACAAGA | 0.239 ± 0.0188
82 | AATTGTGA | 0.185 ± 0.0272
83 | CCGATATA | 0.333 ± 0.0187
84 | AAGCGTAT | 0.231 ± 0.0511
85 | CCTGTATC | 0.365 ± 0.02
86 | TATCCACA | 0.326 ± 0.0288
87 | CATTAATA | 0.154 ± 0.0188
88 | ATGGCATC | 0.155 ± 0.0404
89 | GATATGTA | 0.383 ± 0.0265
90 | ATCAAGCG | 0.228 ± 0.0527
91 | GTATGCGA | 0.225 ± 0.0379
92 | ACATATCG | 0.389 ± 0.0479
93 | GGGGACAC | 0.161 ± 0.0585
94 | ATAGTGTA | 0.205 ± 0.0143
95 | ACCTATCT | 0.195 ± 0.01
96 | ATGATGCC | 0.157 ± 0.00805
97 | CCGGGATC | 0.375 ± 0.0348
98 | CCATTATA | 0.177 ± 0.0248
99 | ATGGATAA | 0.212 ± 0.00686
100 | AGTTGATA | 0.406 ± 0.0373

Row | Sequence | binding signal [E-score]
101 | CCCCGCAC | 0.189 ± 0.188
102 | ATCCTGCC | 0.175 ± 0.00513
103 | ATCATTGA | 0.2801 ± 0.000297
104 | ATAGCAGG | 0.29151 ± 0.000127
105 | CGATCCCA | 0.346 ± 0.0579
106 | ACTATCCT | 0.318 ± 0.0157
107 | ATGGGGTC | 0.168 ± 0.00238
108 | CCTCCGGA | 0.203 ± 0.0104
109 | AGATCCCA | 0.213 ± 0.0026
110 | AAGTATCT | 0.266 ± 0.102
111 | ATATAGAG | 0.202 ± 0.0348
112 | AATCCGGT | 0.252 ± 0.0106
113 | CTATCGAG | 0.157 ± 0.0365
114 | CTGGTCTA | 0.201 ± 0.0694
115 | CGATCGGC | 0.1802 ± 0.00119
116 | GTATCATA | 0.471 ± 0.013
117 | ACAACACC | 0.23 ± 0.0178
118 | ATCATGTC | 0.295 ± 0.0201
119 | AATACCTG | 0.178 ± 0.0145
120 | ACGTATAT | 0.271 ± 0.065
121 | CCCTCATC | 0.176 ± 0.0843
122 | ACGGGATC | 0.342 ± 0.0556
123 | ATACACGC | 0.328 ± 0.00888
124 | GTGTCGCA | 0.173 ± 0.106
125 | AGGATAAT | 0.295 ± 0.036

Row | Sequence | binding signal [E-score]
126 | ACACGGCT | 0.2 ± 0.00761
127 | AGATCGCC | 0.288 ± 0.0356
128 | ATGTATCA | 0.448 ± 0.011
129 | TACTGATA | 0.418 ± 0.0125
130 | CAGATCGC | 0.284 ± 0.0237
131 | GGGTGTCA | 0.4698 ± 0.00156
132 | ATATACCA | 0.326 ± 0.0157
133 | ACACCATC | 0.312 ± 0.0186
134 | ATATGGTC | 0.277 ± 0.0141
135 | ACACCCGA | 0.294 ± 0.0236
136 | GATCAATA | 0.291 ± 0.0232
137 | GGTAGATA | 0.336 ± 0.0074
138 | AGGATCGG | 0.32 ± 0.0208
139 | CCTTGATA | 0.317 ± 0.0459
140 | CTACACCA | 0.312 ± 0.0106
141 | CAGAACAA | 0.176 ± 0.0355
142 | AGGATACT | 0.364 ± 0.0424
143 | CCAATTAG | 0.188 ± 0.014
144 | AGACACCA | 0.329 ± 0.0244
145 | GATCGGAA | 0.167 ± 0.0621
146 | ATCATGTA | 0.257 ± 0.0225
147 | AGGGTATC | 0.4907 ± 0.00122
148 | ATCCGGAG | 0.299 ± 0.0152
149 | ACATGATC | 0.279 ± 0.0144
150 | CCCGCGGA | 0.205 ± 0.00383

Row | Sequence | binding signal [E-score]
151 | ATCTTGTC | 0.153 ± 0.0184
152 | AGATCAAA | 0.188 ± 0.0637
153 | ACCGATAC | 0.453 ± 0.017
154 | CGGTAATA | 0.23 ± 0.0198
155 | ATCTCGGG | 0.272 ± 0.0234
156 | ATATGCGC | 0.27 ± 0.0371
157 | AAAATATC | 0.154 ± 0.121
158 | ATATGGTA | 0.256 ± 0.011
159 | GATACTCC | 0.45 ± 0.00694
160 | ATCGGCTG | 0.167 ± 0.0425
161 | ACCATCTA | 0.159 ± 0.0813
162 | CACACCAC | 0.206 ± 0.0597
163 | CGGGATCC | 0.393 ± 0.0513
164 | GGATCAAC | 0.39 ± 0.0049
165 | ATACCTCC | 0.403 ± 0.0208
166 | ATATCCAC | 0.395 ± 0.0197
167 | AGGGTGTA | 0.313 ± 0.048
168 | ATTATCAG | 0.168 ± 0.0386
169 | GAGCCATA | 0.183 ± 0.0105
170 | ATCAACGA | 0.201 ± 0.0401
171 | GTCTGATA | 0.294 ± 0.0149
172 | TATTGAGA | 0.237 ± 0.0198
173 | GTGTATGA | 0.17 ± 0.0805
